Compounds with a hit are over-represented: about 4.7% of the library has one in this group of screens.
D1 antag: blocks dopamine activation of the human D1 receptor | HEK293 TREx D1 cells, calcium flux, dopamine EC80; active compounds read low | activity change, negative = inhibition, % at 10 µM | actives 3.2% (n = 360,000) | AID 504652; in the data active = activity change below about -30%
Target sequence (P21728 whole entry, looked up): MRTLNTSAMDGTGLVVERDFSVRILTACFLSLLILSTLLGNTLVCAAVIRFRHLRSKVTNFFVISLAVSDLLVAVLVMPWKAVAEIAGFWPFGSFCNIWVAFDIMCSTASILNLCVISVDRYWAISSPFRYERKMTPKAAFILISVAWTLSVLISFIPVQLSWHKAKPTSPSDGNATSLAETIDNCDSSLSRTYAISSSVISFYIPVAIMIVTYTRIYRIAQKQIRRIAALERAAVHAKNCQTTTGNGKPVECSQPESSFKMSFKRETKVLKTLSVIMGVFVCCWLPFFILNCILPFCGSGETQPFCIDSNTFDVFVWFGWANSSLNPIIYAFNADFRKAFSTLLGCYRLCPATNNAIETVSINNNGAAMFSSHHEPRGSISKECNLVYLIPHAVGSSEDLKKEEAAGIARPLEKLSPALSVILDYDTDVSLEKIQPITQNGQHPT
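Antagonism measured as reduced calcium response to an EC80 dopamine addition following 180 s compound pre-read; cells were inducible HEK293 Trex D1 plated overnight at 30 C, read kinetically at 1 cycle/sec.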
D1 PAM: enhances dopamine response at the human D1 receptor; P21728; HEK293 TREx D1 cells, calcium flux, dopamine EC20 potentiation; potentiation, % at 10 µM; actives 0.036% (n = 360,000); AID 504651; in the data active = potentiation above about 30%
D1 ag: activates the human D1 dopamine receptor; P21728; actives 1% (n = 360,000); activation, % at 2 µM; HEK293 T-REx D1 cells, calcium flux, agonist mode
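Inducible HEK293 T-REx D1 cells, force-coupled to calcium signalling, were plated at 4000 cells/well with tetracycline and held overnight at 30 C. After no-wash calcium dye loading, compound-evoked calcium rise over 180 s flagged agonists.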
TRHR PAM: TRH receptor (human) allosteric enhancement; P34981; AID 493056; actives 0.66% (n = 360,000); TRHR cells, fluo-8 calcium fluorescence, EC20 TRH enhancement; enhancement, % at 2 µM; in the data active = enhancement above about 30%
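TRHR-expressing cells loaded with fluo-8 calcium dye were read kinetically (ex 480/em 530) during compound addition, then stimulated with an EC20 of TRH (10 nM final). Enhancement of the Gq-mediated intracellular calcium response was scored.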
TRHR agonist: TRH receptor (human) agonism; TRHR cells, calcium flux fluo-8, FDSS agonist mode; activation, % at 2 µM; AID 493084; P34981; actives 0.18% (n = 360,000)
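In this calcium-flux screen, cells bearing human TRHR are dye-loaded with fluo-8, baselined for 10 cycles, then exposed to library compounds; positive kinetic calcium responses during the agonist phase mark hits, with TRH as control.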
Large screens that a line does not name were inactive; ! = not confirmed by another sample. Rule as the data show it, unless noted: active = activation above about 30%; inactive = the rest.

Cc1ccccc1OCCCn1c(-c2ccc(Cl)cc2)nc2ccccc2c1=O	none
COc1ccc(-c2csc(-c3nc(-c4ccc(Br)s4)cs3)n2)cc1F	none
O=C(/C=C/c1ccc(Cl)cc1)N1CCN(c2ncccn2)CC1	none
COc1ccc(C2=NC3(CCCCCC3)N(CC(=O)Nc3cccc(Cl)c3)C2=O)cc1	none
COc1ccc(C(=O)Oc2ccc(/C=N/NC(=O)Cc3ccc([N+](=O)[O-])cc3)cc2)cc1	D1 antag -32
COCC(C)NC(=O)CCc1nnc(C2(c3ccc(Cl)cc3)CCC2)o1 (stereo not drawn)	D1 antag -51
CCOC(=O)c1cn(-c2ccc([N+](=O)[O-])cc2)c2cc(Cl)c([N+](=O)[O-])cc2c1=O	D1 antag -42.2
Cc1ccc(/C=C/C2=NN(C)C(=O)CC2)cc1	TRHR PAM 30
Cc1cccc(CCNC(=O)c2sc3nc4n(c(=O)c3c2C)CCCC4)c1	D1 ag 32.3
COc1ccc(-c2nc3c4cnn(-c5ccccc5F)c4ncn3n2)cc1	none
Cc1ccc(-n2nc(C(=O)N(C)c3ccccc3Cl)c3c4ccccc4n(C)c3c2=O)cc1	TRHR agonist 56
CCCc1cc(C(=O)NCc2ccccc2)no1	none
CCC1CN(C(=O)NCc2ccc(F)cc2)c2ccccc2O1 (stereo not drawn)	D1 antag -56!
COC(=O)c1sc2ncn(CC(=O)NCCc3ccc(OC)c(OC)c3)c(=O)c2c1C	none
COc1ccc(Cn2c(O)c(C=Nc3ccc(OC)cc3)c3ccccc3c2=O)cc1	none
CC1=C(C(=O)OCC2CCCCC2)C(c2ccc(Cl)cc2)CC(=O)N1 (stereo not drawn)	none
COc1cc(CNCCO)cc(Br)c1OCc1ccccc1Cl	D1 ag 69
CCN1CCN(c2cc(=O)n(C3CCCCC3)c(=O)[nH]2)CC1	TRHR PAM 33.5
COC(=O)c1sccc1NC(=O)c1ccc(C(C)C)cc1	none
CCOc1ccc2nc(N3CCN(C(=O)c4ccco4)CC3)sc2c1	none (no result: D1 antag)
C=CCOc1ccc(CN(C)C(=O)CNC(=O)c2ccc(-c3ccccc3)cc2)cc1	D1 ag 35
CC1CCCCN1C(=O)CSc1n[nH]c(-c2ccccc2)n1 (stereo not drawn)	D1 antag -31.5
CCN(CC(=O)NCc1cccs1)C(=O)/C=C/c1ccc(OC)cc1OC	none
O=C(CN1C(=O)CC(c2ccco2)Sc2ccccc21)NC1CCCCC1 (stereo not drawn)	none
CCCOc1ccc(OCCCCNC(C)CC)cc1 (stereo not drawn)	D1 antag -54
C=CCn1c(N)cc(=O)nc1SC(C)C(=O)Nc1ccc(C(=O)OCC)cc1 (stereo not drawn)	D1 antag -35
Fc1ccc(Nc2c3c(nc4ccccc24)CCC3)cc1	D1 antag -40.9
CC(CC(=O)N1CCN(c2ccccc2F)CC1)c1ccccc1 (stereo not drawn)	D1 antag -32
COc1cc2cc(CNc3ccccc3)c(=O)n(CC(=O)Nc3cc(C)cc(C)c3)c2cc1OC	TRHR agonist 34
Cc1ccc(NC(=O)CSc2nc3n[nH]c(C)c3c(=N)n2-c2cccc(C)c2)cc1	none
CC(C)(C)C1CCc2c(sc(NC(=O)c3cccs3)c2C(N)=O)C1 (stereo not drawn)	D1 PAM 33
CCCNC(=O)NCCC12CC3CC(CC(C3)C1)C2	none
CC1CCCCN1C(=O)CSc1nc(-c2ccccc2)cn1N (stereo not drawn)	none
C=C(C)CC1Nc2ccccc2NC1CC(=C)C (stereo not drawn)	D1 antag -62
Cc1cccc(NC(=O)NC2CCCc3ccccc32)c1 (stereo not drawn)	D1 antag -44
CCn1cc(C(=O)NCCCN2CCCC(C)C2)c(=O)c2cc(S(=O)(=O)N(C)C3CCCCC3)ccc21 (stereo not drawn)	D1 antag -79!
Cc1nnc2sc(SCc3ccccc3)nn2c1=O	TRHR PAM 33.6
COc1ccc(C(C)NC(=O)c2ccccc2)cc1 (stereo not drawn)	none
COc1ccc(OC)c(-c2csc(-c3c(N)c(C(=O)c4ccc(Cl)cc4)n4ccccc34)n2)c1	none
COc1cccc(NC(=O)c2ccc(CN3CCN(c4ccccc4)CC3)cc2)c1	none
COc1ccccc1N1CCN(Cc2cn[nH]c2-c2ccc(F)cc2)CC1	D1 ag 60.2
COc1ccccc1N1CCN(Cc2cc3c(cc2O)OCO3)CC1	D1 antag -37
Cc1c(Cl)cccc1NC(=O)CSc1nc2ncccc2o1	none
O=C(NCc1ccccc1)C(=O)Nc1nccs1	TRHR PAM 34
O=S(=O)(c1ccc(Cl)cc1)n1ccc2cccnc21	D1 antag -36.5
O=C(Cn1c(SCc2ccccc2)nc2ccccc21)N1CCOCC1	none
O=[N+]([O-])c1ccc(O)c(Nc2c([N+](=O)[O-])ccc3nonc23)c1	D1 antag -49
COC(=O)C(Cc1ccccc1)OS(N)(=O)=O (stereo not drawn)	none
COc1ccc(C(=O)COC(=O)CCN2C(=O)C3CC=CCC3C2=O)c(OC)c1 (stereo not drawn)	none
CCOC(=O)C(=O)Nc1nccs1	D1 antag -34
CCOc1ccc(NC(=O)CC2Nc3cccc4cccc(c34)NC2=O)cc1 (stereo not drawn)	none
O=C(CSc1ccc(F)cc1)Nc1ccc2c(c1)C(=O)NC2=O	D1 antag -37
Cc1ccccc1CN1c2ccccc2-c2nc(SCC(N)=O)ncc2S1(=O)=O	none
CN(C)c1ccc(/C=C/C(=O)c2ccc3c(c2)OCO3)cc1	D1 ag 455, TRHR agonist 121
COc1ccc(CCn2c(C3CCCCC3)nc3c(c(=O)c4ccccc4n3C)c2=O)cc1	D1 antag -39, D1 ag 126
O=C(NC1CC(=O)N(c2ccc(F)cc2)C1)c1cc2ccccc2o1 (stereo not drawn)	none (no result: D1 antag)
Cc1ccc(S(=O)(=O)N(CC(=O)Nc2cccc(N(C)S(C)(=O)=O)c2)c2ccc(Cl)c(Cl)c2)cc1	D1 antag -32
CN(CC(=O)Nc1ccccc1C(F)(F)F)C(=O)c1ccc2c(=O)n3c(nc2c1)CCC3	D1 antag -32.0
COc1ccc(CCNC(=O)c2cc(-c3ccccc3O)n[nH]2)cc1OC	D1 antag -33
CCN1CCN(C(=O)c2cnn(-c3cccc(C)c3)c2C2CCN(C(=O)OC(C)(C)C)CC2)CC1	none
O=c1cc(-c2c(F)c(F)c(F)c(F)c2F)oc2ccccc12	none
COc1ccccc1CNc1nc(-c2ccco2)nn1S(C)(=O)=O	none
O=C(CCCOc1ccccc1)NCCc1ccccc1	none
